High-throughput results: PubChem, several laboratories
Jurkat NFkB inh: inhibitors of the PMA/ionomycin-induced NF-kB reporter in Jurkat cells; PMA/ionomycin-induced NF-kB luciferase reporter, luminescence; inhibition, % at 4 µM; 330,000 tested, 0.53% active; in the data active = inhibition above about 50%
SMARCA2 act: activators of SMARCA2 function | MG213 cells, MMTV-luciferase reporter, dexamethasone, overnight | activation, % at 9.1 µM | 370,000 tested, 1% active | AID 652017; in the data active = activation above about 7.8%;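 note: 0% = vehicle wells and 100% = reference activator wells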
Gli-Sufu block: antagonists of Gli-Sufu signaling; inhibition, % at 5 µM; AID 588413; 340,000 tested, 0.74% active; Sufu-KO-LIGHT fibroblasts, Gli luciferase reporter luminescence;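 active = inhibition above about 55%, limit read from the data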;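 note: 0% = DMSO-treated cells and 100% = wells with medium but no cells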
697 NFkB inh: inhibitors of the PMA/ionomycin-induced NF-kB reporter in 697 B cells; 697 B-cell NF-kB luciferase reporter, 16 h; inhibition, % at 4 µM; 330,000 tested, 0.33% active; in the data active = inhibition above about 35%
esBAF inh: inhibitors of esBAF chromatin remodeling in mouse ES cells | Bmi1-luciferase knock-in reporter, 24 h; 100% = twice the neutral-well signal | 350,000 tested, 2% active | reporter increase, % at 12.5 µM | AID 602393; in the data active = activation above about 40%;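 note: 0% = median of the plate's neutral control wells and 100% = double that signal; a rise in the Bmi1 reporter signal indicates esBAF inhibition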
Gli antag conf: confirmation of Gli-SUFU pathway antagonists | shares compounds with Gli-Sufu block | Sufu-KO-LIGHT cells, Gli luciferase reporter, luminescence | inhibition, % at 5 µM | 2,500 tested, 40% active | AID 602428;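 active = mean inhibition at 5 µM reaching about 45%, limit read from the data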;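 note: plate controls were DMSO-treated cells for no effect and wells lacking cells for full effect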
Gli cytotox: counter-screen for Gli-SUFU antagonists: cytotoxicity; shares compounds with Gli-Sufu block; Sufu-KO-LIGHT cells cytotoxicity, ATP luminescence; cytotoxicity, % at 5 µM; 2,500 tested, 32% active; AID 651994;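 active = mean cytotoxicity at 5 µM above about 25%, limit read from the data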;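 note: cells exposed to compound overnight for roughly 16 to 18 hours; plate controls were DMSO wells with cells for no effect and medium without cells for full effect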
Wnt3a cs: Wnt3a reporter inhibition counter-screen. shares compounds with Gli-Sufu block. Wnt-LIGHT cells, Wnt3a-driven luciferase reporter, luminescence. 2,500 tested, 20% active. inhibition, % at 6.25 µM;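 active = mean inhibition above about 25%, limit read from the data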
* = called active by the depositor; . = no result given; ! = not confirmed by another sample. This is a sample that favours compounds with a hit; in the whole collection about 3.3% have one here.

SMILES	Jurkat NFkB inh	SMARCA2 act	Gli-Sufu block	697 NFkB inh	esBAF inh	Gli antag conf	Gli cytotox	Wnt3a cs
C[C@@H]1CN([C@H](C)CO)C(=O)Cc2cc(NC(=O)Cc3cn(C)c4ccccc34)ccc2O[C@H]1CN(C)S(C)(=O)=O	.	.	.	.	-2.3	.	.	.
COc1ccc(C2CC(=O)N(CC(=O)NCC3CCCO3)c3ccccc3S2)cc1OC (stereo not given)	4.9	5.4	-7.3	14.5	3.5	.	.	.
C[C@H](CO)N1C[C@H](C)[C@H](CN(C)Cc2cccc(C(F)(F)F)c2)Oc2ncc(-c3cc4ccccc4o3)cc2C1=O	.	.	.	.	3.2	.	.	.
CCOc1ccc(-n2c(SCc3ccc(C#N)cc3)nnc2-c2cccnc2)cc1	-18.4	-4.8	94.9*	-7.4	3.2	27.1	4.3	-24.1
O=C(OCC(=O)N1CCCC1)c1cc(=O)c2ccccc2o1	-16.9	0.5	53.7	8.9	0.4	14.8	7.5	-1.3
O=C(N[C@H]1CC[C@@H](CCNS(=O)(=O)c2ccc(F)cc2)O[C@H]1CO)C1CCCC1	.	.	.	.	2.7	.	.	.
C[C@@H]1CN([C@@H](C)CO)C(=O)c2cc(C#CCN(C)C)cnc2O[C@H]1CN(C)Cc1ccccc1	.	.	.	.	1.4	.	.	.
CC1(C)Cc2nc3sc4c(=O)n(Cc5ccccc5)cnc4c3cc2CS1	14.6	-0.2	4.3	-5.0	.	.	.	.
CC1CN(C(=O)CCC(=O)N2CCCCC2)c2cc(Cl)ccc2O1 (stereo not given)	8.0	-4.6	-11.5	-2.5	-0.6	.	.	.
COCCNC(=O)C[C@@H]1C[C@H]2c3cc(NS(=O)(=O)c4ccc(F)cc4)ccc3O[C@H]2[C@@H](CO)O1	.	.	.	.	-2.7	.	.	.
Cc1cccc(NC(=O)NCCc2c[nH]c3ccccc23)c1	-25.3	-1.3	59.6*	-93.3	4.8	6.5	10.9	-14.1
O=C(N[C@H]1CC[C@H](CCn2cc(C3(O)CCCC3)nn2)O[C@H]1CO)C1CCOCC1	.	.	.	.	-2.8	.	.	.
COc1ccc(NC(=O)c2ccc(CNc3c(NC4CCCCC4)c(=O)c3=O)cc2)cc1OC	4.6	5.8	59.3*!	15.0	4.9	10.0	-6.0	-3.6
Cc1c(Cl)cccc1NC(=O)c1ccco1	4.5	7.5	10.3	-5.4	6.2	.	.	.
COc1ccc(/C=C2/SC(=S)N(CCC(=O)Nc3cccnc3)C2=O)cc1OC	.	-5.7	.	.	.	.	.	.
CCN(CC)C(=O)c1ccc(S(=O)(=O)N2CCC(c3nc4ccccc4s3)CC2)cc1	33.3	-4.2	58.6*	-21.8	-10.5	41.7	9.8	3.2
Cc1cc(C)c(NC(=S)NC(=O)c2ccccc2)cc1C	.	-0.8	.	.	.	.	.	.
C/C(N)=C(/C#N)C(=O)COC(=O)c1ccncc1	-8.6	-3.5	95.1*	-0.3	-8.6	8.1	21.6	-3.7
CC(C)n1c(-c2ccco2)csc1=Nc1cccnc1	17.5	-5.7	50.2	-55.4	-37.3	50.8*	25.0*	18.1
CCOC(=O)C1=C(C)OC(N)=C(C#N)C1c1c(C)nn(-c2ccc(C)cc2)c1Cl (stereo not given)	-15.2	.	.	-32.7	.	.	.	.
CC(C)C(C)(C#N)NC(=O)CSc1nnc(-c2ccncc2)n1Cc1ccccc1 (stereo not given)	-1.7	4.0	95.0*	-20.3	0.2	21.7	7.3	-11.9
CN1CCN(C(=O)C[C@@H]2C=C[C@@H](NC(=O)Nc3ccccc3F)[C@@H](CO)O2)CC1	.	.	.	.	-3.3	.	.	.
COc1ccc(NC(=O)Nc2ccc3c(c2)C(=O)N([C@H](C)CO)C[C@@H](C)[C@H](CN(C)C)O3)cc1	.	.	.	.	0.2	.	.	.
COc1ccc(NC(=O)Nc2cccc3c2O[C@@H](CN(C)Cc2ccncc2)[C@H](C)CN([C@@H](C)CO)C3=O)cc1	.	.	.	.	7.0	.	.	.
CCCCNC(=O)C1CCN(S(=O)(=O)c2ccc3c(c2)CC(C)N3C(=O)C2CC2)CC1 (stereo not given)	-8.6	2.3	94.3*	10.4	-4.4	15.5	6.0	-15.8
SMILES	Jurkat NFkB inh	SMARCA2 act	Gli-Sufu block	697 NFkB inh	esBAF inh	Gli antag conf	Gli cytotox	Wnt3a cs
CCCNC(=O)C[C@H]1C[C@H]2c3cc(NC(=O)c4ccc5c(c4)OCO5)ccc3O[C@H]2[C@H](CO)O1	.	.	.	.	25.2	.	.	.
O=C(COC(=O)c1cnccn1)c1cccc([N+](=O)[O-])c1	14.6	1.1	50.4	8.4	-2.1	18.9	15.9	-0.2
COCCNc1nc2c(c(=O)n(C)c(=O)n2C)n1Cc1cccc(C(F)(F)F)c1	11.6	-1.7	68.2*	-9.6	1.9	70.7*	29.0*	27.8*
CCCCc1cc(=O)oc2c(CN(CC)CC)c(O)c(Cl)cc12	2.9	2.3	-0.1	23.6	3.0	.	.	.
O=S(=O)(NCCc1ccccc1)c1ccc(-n2cnnn2)cc1	28.9	-1.2	53.6	12.7	-0.8	16.6	1.3	-4.4
CCCC(=O)N1CCN(S(=O)(=O)c2cc(Cl)ccc2OC)CC1	-1.1	1.4	55.1*	-0.2	3.4	5.0	10.8	-3.2
CO[C@@H]1CN(C)C(=O)c2ccc(NC(=O)C3CC3)cc2OC[C@H](C)N(C(=O)CN(C)C)C[C@H]1C	.	.	.	.	-3.2	.	.	.
O=C(CSc1ccc2nnc(-c3cccnc3)n2n1)NCc1ccco1	2.2	1.0	81.8*	-0.2	-10.1	13.2	16.9	-10.0
Cc1noc(C)c1NC(=O)N(C)C[C@@H]1Oc2c(NC(=O)Nc3ccc(F)cc3)cccc2C(=O)N([C@H](C)CO)C[C@@H]1C	.	.	.	.	0.5	.	.	.
O=C(C[C@@H]1CC[C@H]2[C@@H](COC[C@H](O)CN2Cc2ccccc2)O1)NCCCN1CCOCC1	.	.	.	.	-0.7	.	.	.
CC(=O)Nc1nonc1-c1nc2ccccc2n1Cc1ccccc1	13.5	1.8	11.2	-10.7	-6.4	.	.	.
O=C(CSCc1ccc(Cl)cc1Cl)Nc1ccccc1C(=O)Nc1ccc(C(=O)O)cc1	22.5	-2.1	53.9	-13.0	-3.3	21.4	7.5	4.6
